Data published in PubChem BioAssay (Tox21).
Values without a mark were called inactive. Records with an inconclusive call do not appear. A call without a number means that no potency is given here. Active and inactive are the calls of the source. Unless noted, the call rests on the fitted dose curve; in most records, active means well fitted curve in the direction sought with a large enough effect in the repeat runs; inconclusive means weak or mixed curves; inactive means no such curve, though single readings can be large; an effect the other way counts as inactive or inconclusive.

Key:
[1] = qHTS assay to identify small molecule agonists of the hypoxia (HIF-1) signaling pathway - cell viability counter screen (AID 1224844; calls by dose curve; further: nearly all actives have a fitted effect of over 50% in size)
Summary of the method: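 Cytotoxicity was measured in parallel with the HRE-driven beta-lactamase readout: after 17 hrs of compound exposure at 37C, HRE-bla ME-180 cells received CellTiter-Glo and luminescence was recorded 30 min later.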

[2] = qHTS assay to identify small molecule agonists of H2AX (AID 1224845; active means well fitted activation curve with a large enough effect in the signal ratio in the repeat runs, not every such curve was filed as active; the % refers to the signal ratio)
Summary of the method: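 Wild-type CHO-K1 cells, plated overnight, exposed 3hr at 37C to 15 concentrations (0.76% DMSO final). Lysed, then HTRF anti-pH2AX (S139) cryptate and anti-H2AX-d2 antibodies, 24 hr room temperature; 665/620 nm emission read.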

[3] = qHTS assay to identify small molecule agonists of the hypoxia (HIF-1) signaling pathway (AID 1224846; active means well fitted activation curve with a large enough effect in the signal ratio in the repeat runs, not every such curve was filed as active; the % refers to the signal ratio)
Summary of the method: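 Compounds from the Tox21 10K library, dissolved in DMSO, are tested for induction of a hypoxia response element–controlled beta-lactamase reporter in ME-180 cells. Exposure lasts 17 hrs at 37C after a 5 hr settling period, followed by CCF4-AM FRET substrate.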

[4] = qHTS assay to identify small molecule agonists of H2AX - cell viability counter screen (AID 1224847; calls by dose curve; further: top concentration of the series differs between compounds; nearly all actives have a fitted effect of over 30% in size)
Summary of the method: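 Viability of CHO-K1 (wild type) cells after 3 hr compound exposure was measured by CellTiter-Glo luminescence.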

[5] = qHTS RealTime-Glo MT Cell Viability Assay in HepG2 cells - 24 hour (AID 1224867); further: nearly all actives have a fitted effect of over 50% in size
Summary of the method: (§1)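 Tox21 10K library screened in qHTS format on HepG2 cells carrying RealTime-Glo reagents. Compounds were added after a 5 h preincubation, and the luminescent signal from continuous culture was measured repeatedly during 40 h treatment.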

[6] = qHTS RealTime-Glo MT Cell Viability Assay in HEK293 cells - 32 hour (AID 1224868); further: top concentration of the series differs between compounds; nearly all actives have a fitted effect of over 50% in size
Summary of the method: (§2)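 Luminescence generated by NanoLuc from substrate produced by living HEK293 cells served as the viability signal. Each value reflects the reading at its stated time point during continuous 40 h compound exposure at 37 C.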

[7] = A CellTox Green Cytotoxicity Assay to monitor cytotoxicity in HEK293 cells - 0 hour (AID 1224869); further: nearly all actives have a fitted effect of over 50% in size
Summary of the method: (§3)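 Cells (HEK293, 600/well) and dye reagent are dispensed together. After 5 h at 37 C, 23 nL compound is pinned in. Plates stay at 37 C for 40 h with fluorescence read at 0h, 8h, 16h, 24h, 32h and 40h.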

[8] = qHTS RealTime-Glo MT Cell Viability Assay in HepG2 cells - 40 hour (AID 1224870); further: nearly all actives have a fitted effect of over 50% in size
Summary of the method: (§4)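 HepG2 cells (600/well) mixed with RealTime-Glo MT reagent, settled 5 h at 37 C/5% CO2 before compound addition. Nonlytic NanoLuc luminescence from viable-cell prosubstrate reduction read repeatedly during 40 h treatment at 37 C.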

[9] = A CellTox Green Cytotoxicity Assay to monitor cytotoxicity in HEK293 cells - 40 hour (AID 1224871); further: nearly all actives have a fitted effect of over 45% in size; further: potency means the concentration at half of the fitted maximal effect
Summary of the method: as §3

[10] = qHTS RealTime-Glo MT Cell Viability Assay in HEK293 cells - 16 hour (AID 1224872)
Summary of the method: as §2

[11] = qHTS RealTime-Glo MT Cell Viability Assay in HepG2 cells - 8 hour (AID 1224873); further: nearly all actives have a fitted effect of over 55% in size
Summary of the method: as §4

[12] = qHTS RealTime-Glo MT Cell Viability Assay in HEK293 cells - 40 hour (AID 1224874); details: RealTime-Glo luminescence; max response: active compounds read low; further: nearly all actives have a fitted effect of over 50% in size
Summary of the method: (§5)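 Real-time viability in HEK293: signal arises when living cells convert a prosubstrate for NanoLuc in the medium, so luminescence tracks viable cell number. Compound (23 nL, DMSO) added 5 h post-seeding; kinetic reads at 0–40 h, 37 C.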

[13] = A CellTox Green Cytotoxicity Assay to monitor cytotoxicity in HEK293 cells - 24 hour (AID 1224875); further: series mostly up to about 77 µM; nearly all actives have a fitted effect of over 45% in size
Summary of the method: as §3

[14] = A CellTox Green Cytotoxicity Assay to monitor cytotoxicity in HepG2 cells - 16 hour (AID 1224876); further: nearly all actives have a fitted effect of over 45% in size
Summary of the method: (§6)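 Cells and non-lytic dye reagent are dispensed together (600 HepG2 cells/well) and incubated 5 h before DMSO compound transfer. Kinetic fluorescence is then recorded in the same wells during 40 h at 37 C.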

[15] = qHTS RealTime-Glo MT Cell Viability Assay in HepG2 cells - 32 hour (AID 1224877); further: nearly all actives have a fitted effect of over 55% in size
Summary of the method: as §1

[16] = A CellTox Green Cytotoxicity Assay to monitor cytotoxicity in HepG2 cells - 24 hour (AID 1224878); further: nearly all actives have a fitted effect of over 45% in size
Summary of the method: as §6

[17] = A CellTox Green Cytotoxicity Assay to monitor cytotoxicity in HepG2 cells - 40 hour (AID 1224879); further: nearly all actives have a fitted effect of over 40% in size
Summary of the method: as §6

[18] = qHTS RealTime-Glo MT Cell Viability Assay in HEK293 cells - 0 hour (AID 1224880)
Summary of the method: as §5

SMILES | Potency [1] | Potency [2] | outcome [3] | outcome [4] | outcome [5] | Potency [6] | outcome [7] | Potency [8] | Potency [9] | Potency [10] | outcome [11] | max response [12] [%] | outcome [13] | outcome [14] | Potency [15] | outcome [16] | Potency [17] | Potency [18]
C1CCC2=NCCCN2CC1 | inactive | inactive | inactive | inactive | inactive | inactive | inactive | inactive | inactive | inactive | inactive | 20.2 | inactive | inactive | inactive | inactive | inactive | inactive
C=CC(C)(CCC=C(C)C)OC(=O)CC (configuration not stated) | inactive | inactive | inactive | inactive | inactive | inactive | inactive | inactive | inactive | inactive | inactive | -1.4 | inactive |  | inactive | inactive |  | inactive
Cc1ncc([C@@H](CCCCCCc2ccc3c(n2)NCCC3)CC(=O)O)cn1 | inactive | inactive | inactive | inactive | inactive | inactive | inactive | inactive | inactive | inactive |  | 4.72 | inactive | inactive | inactive | inactive | inactive | 
CC1(C)[C@@H]2CC[C@@]1(C)[C@H](O)C2 | inactive | inactive | inactive | inactive | inactive | inactive | inactive | inactive | inactive |  | inactive | 2.75 | inactive | inactive | inactive | inactive | inactive | inactive
Cc1onc(-c2c(Cl)cccc2Cl)c1C(=O)Cl | inactive | inactive | inactive | inactive | inactive | inactive | inactive |  | inactive | inactive | inactive | 2.75 | inactive | inactive | inactive | inactive | inactive | inactive
NC(CCC(=O)O)C(=O)O (configuration not stated) | inactive | inactive | inactive | inactive | inactive | inactive | inactive | inactive | inactive | inactive | inactive | 16.4 | inactive | inactive | inactive | inactive |  | inactive
CCCCCC(C)N (configuration not stated) | inactive | inactive | inactive | inactive | inactive | inactive | inactive | inactive | inactive |  | inactive | 1.04 | inactive |  | inactive | inactive |  | 
CCCCN(CCC(=O)OCC)C(C)=O | inactive | inactive | inactive | inactive | inactive | inactive | inactive | inactive | inactive |  | inactive | 0.53 | inactive | inactive | inactive | inactive | inactive | 
CC(C)[C@H]1CC[C@@H](C)CC1=O | inactive | inactive | inactive | inactive | inactive | inactive | inactive |  | inactive | inactive | inactive | -1.73 | inactive | inactive |  | inactive | inactive | inactive
COc1c(N2CCNC(C)C2)c(F)cc2c(=O)c(C(=O)O)cn(C3CC3)c12 (configuration not stated) | inactive | inactive | inactive | inactive | inactive | inactive | inactive | inactive | inactive |  | inactive | 14 | inactive |  | inactive | inactive |  | inactive
CC(=O)N[C@H]1[C@H]([C@H](O)[C@H](O)CO)OC(C(=O)O)=C[C@@H]1N=C(N)N | inactive | inactive | inactive | inactive | inactive | inactive | inactive | inactive | inactive |  | inactive | 2.18 | inactive |  |  | inactive | inactive | inactive
COc1cc(C(=O)OC(COCCC(C)C)CN2CCOCC2)cc(OC)c1OC (configuration not stated) | inactive | inactive | inactive | inactive | inactive | inactive | inactive | inactive | inactive | inactive | inactive | -2.35 | inactive | inactive |  | inactive | inactive | inactive
CC(C)(C)C(=O)c1ccccc1 | inactive | inactive | inactive | inactive | inactive | inactive | inactive | inactive | inactive |  |  | 0.84 | inactive | inactive | inactive | inactive | inactive | 
O=[N+]([O-])c1ccc(/C=N\O)o1 | inactive | inactive | inactive | inactive | inactive | inactive | inactive | inactive | inactive | inactive | inactive | 4.52 | inactive | inactive |  | inactive | inactive | inactive
CC(=O)c1cnccn1 | inactive | inactive | inactive | inactive | inactive | inactive | inactive | inactive | 16.2 µM (active) |  | inactive | 3.82 | inactive | inactive |  | inactive | inactive | inactive
